# Experimental data from ChEMBL document CHEMBL1201862, “PubChem BioAssay data set” (2004).
# About 2,100 (0.53%) of roughly 400,000 compounds were called active. Inconclusive results (about 14%) are left out. The rule behind the calls is not given here. The entries come from a sample that favours actives as a whole.
# Target: Ataxin-2 (Homo sapiens) (UniProt Q99700)
# Test: qHTS for Inhibitors of ATXN expression.
# Assay type: functional
# Chain of Ataxin-2 (Homo sapiens) (Q99700 whole entry): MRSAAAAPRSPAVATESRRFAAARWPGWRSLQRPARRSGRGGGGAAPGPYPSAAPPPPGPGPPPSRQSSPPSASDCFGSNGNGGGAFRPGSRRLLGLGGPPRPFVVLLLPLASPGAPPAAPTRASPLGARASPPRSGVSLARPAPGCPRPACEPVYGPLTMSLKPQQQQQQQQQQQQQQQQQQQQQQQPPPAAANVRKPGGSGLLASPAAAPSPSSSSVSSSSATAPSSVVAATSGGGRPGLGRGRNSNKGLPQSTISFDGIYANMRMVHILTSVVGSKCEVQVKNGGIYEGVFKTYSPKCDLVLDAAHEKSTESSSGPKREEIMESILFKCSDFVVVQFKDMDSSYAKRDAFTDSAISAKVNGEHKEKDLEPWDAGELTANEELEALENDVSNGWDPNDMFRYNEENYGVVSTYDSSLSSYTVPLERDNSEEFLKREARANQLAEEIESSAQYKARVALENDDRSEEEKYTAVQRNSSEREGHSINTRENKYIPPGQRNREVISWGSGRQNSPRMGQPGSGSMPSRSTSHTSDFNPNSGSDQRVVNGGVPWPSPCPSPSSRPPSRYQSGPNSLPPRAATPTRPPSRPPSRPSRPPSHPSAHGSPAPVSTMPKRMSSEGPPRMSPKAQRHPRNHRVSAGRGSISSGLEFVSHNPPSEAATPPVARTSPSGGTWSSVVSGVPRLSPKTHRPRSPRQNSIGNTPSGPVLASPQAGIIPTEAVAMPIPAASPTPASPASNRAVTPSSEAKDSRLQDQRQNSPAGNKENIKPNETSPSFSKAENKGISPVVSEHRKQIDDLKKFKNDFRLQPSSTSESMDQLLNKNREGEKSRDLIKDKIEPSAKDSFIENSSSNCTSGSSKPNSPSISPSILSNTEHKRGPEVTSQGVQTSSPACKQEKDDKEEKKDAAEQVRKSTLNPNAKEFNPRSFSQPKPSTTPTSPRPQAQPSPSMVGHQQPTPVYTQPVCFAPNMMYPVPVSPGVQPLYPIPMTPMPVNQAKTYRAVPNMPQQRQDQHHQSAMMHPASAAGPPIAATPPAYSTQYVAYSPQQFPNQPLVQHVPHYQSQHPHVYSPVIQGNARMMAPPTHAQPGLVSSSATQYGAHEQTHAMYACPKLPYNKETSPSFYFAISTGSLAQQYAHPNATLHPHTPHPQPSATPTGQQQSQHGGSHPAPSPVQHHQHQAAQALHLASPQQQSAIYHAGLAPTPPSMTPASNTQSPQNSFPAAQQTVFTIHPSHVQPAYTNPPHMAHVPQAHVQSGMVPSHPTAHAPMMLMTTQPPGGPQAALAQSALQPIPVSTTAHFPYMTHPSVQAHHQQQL
row,SMILES,Potency
1,O=C(O)c1ccccc1-c1ccc(C=c2sc3nc4cc(Br)cnc4n3c2=O)o1,inactive
2,Oc1ccccc1N=Nc1nc(-c2ccccc2)c(-c2ccccc2)[nH]1,20 µM (active)
3,COCCN=C(S)N1CCN(c2cccc(C(F)(F)F)c2)CC1,inactive
4,O=C(NN/C=C1\C(=O)N(c2ccccc2Cl)C(=O)c2ccccc21)c1cccnc1,inactive
5,Cc1c(C(=O)c2no[n+]([O-])c2C(=O)c2cnn(C)c2C)cnn1C,39.8 µM (active)
6,COc1ccc(CNc2nc3ccccc3n2C(C)C)c(O)c1,inactive
7,COc1ccc(/C=N/NC(=O)c2cc[nH]n2)cc1Cn1nc(C)c([N+](=O)[O-])c1C,inactive
8,COc1ccc(-c2n[nH]c(S)n2)cc1OC,inactive
9,O=S(=O)(NCCc1ccc(F)cc1)c1cccc2cccnc12,inactive
10,NS(=O)(=O)c1ccc(N2N=C(c3ccc(Br)cc3)CC2c2ccc(F)cc2)cc1 (stereo not given),inactive
11,COc1ccc(OCC(O)CNCCOc2ccccc2OC)c(C(C)(C)C)c1 (stereo not given),20 µM (active)
12,O=C(/C=C/Sc1ccccc1)c1ccc(Cl)cc1,11.2 µM (active)
13,O=C(NNC(=O)c1csc(-c2cccs2)n1)c1ccc(Cl)cc1,22.4 µM (active)
14,Cc1ccc(CNC(=O)c2cc3c(=O)n4ccccc4nc3n(CC3CCCO3)c2=N)cc1 (stereo not given),inactive
15,Cc1cc(C)n(-c2nc(NCCCN(C)C)c3c4c(sc3n2)CCCC4)n1,25.1 µM (active)
16,Cc1ccc(C)c(-n2c3nc(=O)n(C)c(=O)c-3cc3ccccc32)c1,inactive
17,CN(C(=O)COC(=O)c1nc(Cl)c(Cl)c(Cl)c1Cl)C1CCS(=O)(=O)C1 (stereo not given),33.6 µM (active)
18,CCOc1ccc(C2C(C(=O)OC)=CN(C(C)c3ccccc3)C=C2C(=O)OC)cc1 (stereo not given),inactive
19,COc1cccc(/C=N/NC(=O)c2cc3cc([N+](=O)[O-])ccc3s2)c1O,14.1 µM (active)
20,COc1ccc(/C=c2\s/c(=C/C(=O)c3ccc(C)cc3)[nH]c2=O)c(OC)c1,inactive
21,CC1CC(=O)Nc2ccccc2N1C(=O)COc1ccccc1C(N)=O (stereo not given),inactive
22,CCCCN(C)S(=O)(=O)c1ccc(C(=O)Nc2sc3c(c2C(=O)OCC)CCN(C(C)C)C3)cc1,inactive
23,Cc1cc(C)n(-c2ccc(C(=O)Nc3ccc(C)c(S(=O)(=O)N4CCOCC4)c3)cc2)n1,12.6 µM (active)
24,O=c1c(Br)c(Br)cnn1-c1ccccc1,4.23 µM (active)
25,COCCN=C(S)NCCCNc1nc2cc3c(cc2cc1C#N)OCO3,inactive
26,CCC(C)Sc1nc(O)c2cnn(-c3ccc(F)cc3)c2n1 (stereo not given),inactive
27,CCOc1ccc(-c2cnc3cccnn23)cc1,inactive
28,CC(=O)Oc1ccc2ccc(=O)oc2c1,inactive

row,SMILES,Potency
1,COc1cccc(-c2cnc3c(NC(C)=O)cc(-c4cccc(NS(C)(=O)=O)c4)cn23)c1,28.2 µM (active)
2,COC(=O)c1cc(=O)n(Cc2ccco2)/c(=N/c2ccc(F)c(Cl)c2)s1,3.16 µM (active)
3,COc1ccc(C2C3=C(CCCC3=O)N(CC(=O)O)C3=C2C(=O)CCC3)cc1Cl,inactive
4,O=C(O)CSc1nnc(-c2cccc(S(=O)(=O)N3CCOCC3)c2)n1-c1ccc(F)cc1,inactive
5,Cc1cc2nc3ccc(N(C)C)cc3nc2cc1N,25.1 µM (active)
6,Cc1c(-c2ccc(Cl)cc2)c(=O)oc2c(CN3CCCC3)c(O)ccc12,inactive
7,C=CCn1c(S)nnc1-c1ccc2ncccc2c1,inactive
8,CC(=O)c1ccc(/N=c2\scc(C)n2C(C)C)cc1,inactive
9,O=C(O)c1ccc(-c2ccc(/C=C3\NC(=O)N(Cc4ccc(Cl)cc4)C3=O)o2)cc1Cl,inactive
10,Cn1cc(/C=C2\SC(=O)N(c3ccccc3)C2=O)c2ccccc21,inactive
11,Cc1c(CCC(=O)O)c(=O)oc2c(C)c3occ(-c4ccc(Cl)cc4)c3cc12,inactive
12,N#CC1=C(N)OC2=C(CC/C2=C\c2ccccc2Cl)C1c1ccccc1Cl (stereo not given),inactive
13,Cc1csc(N=C(S)Nc2cccc(Cl)c2)n1,25.1 µM (active)
14,COc1c2ccccc2nc2ccccc12,inactive
15,O=C1OCCN1C(=O)[C@H]1[C@H](c2ccc(Cl)cc2)C(c2ccc(F)cc2)=NN1c1ccccc1,inactive
16,O=C(OCCN1C(=O)c2cccc3c(N4CCOCC4)ccc(c23)C1=O)c1cccc(Cl)c1,inactive
17,Cc1ccc(NC(=O)C(Nc2cccc(C)c2)c2ccccc2)cc1 (stereo not given),inactive
18,Cc1cccc(C2C=C(c3ccc(C)c(C)c3)Nc3nnnn32)c1 (stereo not given),inactive
19,CCCCCCCCN1C(=O)[C@H](CC(=O)NCCC(C)C)C[C@@]2(C(=O)OCC)CCCC=C12,39.8 µM (active)
20,Cc1c(O)c(CN2CCCC2)cc2c3c(c(=O)oc12)CCC3,inactive
21,COc1cccc(-c2ccc3c(N)c(C(=O)Nc4ccc(Cl)cc4F)sc3n2)c1,inactive
22,CCCc1cc(=O)oc2c(C)c(O[C@@H]3O[C@H](CO)[C@@H](O)[C@H](O)[C@H]3O)ccc12,inactive
23,O=C(Nc1cccc(-c2cn3ccccc3n2)c1)c1cc2ccccc2oc1=O,22.4 µM (active)
24,COC(=O)c1c(C(=O)OC)c2c(-c3ccccc3)cc3cccc1n32,inactive
25,CCc1nnc(NC(=O)c2ccc(Br)o2)s1,inactive
26,Cc1nc(SCc2ccccc2)c2ccsc2n1,inactive
27,Cc1oc(CC(C)C)cc1C(=O)NCCCC(=O)O,inactive
